Source: PubChem
Mtb BioA inh: M. tuberculosis BioA enzyme inhibitors, primary screen, biochemical, plate reader, single point, HTS | inhibition, % at 9.99 µM | purified M. tuberculosis BioA enzyme | 7,8-diaminopelargonic acid synthase BioA (Mycobacterium tuberculosis) | 360,000 compounds, 0.096% hits; in the data active = inhibition above about 40%
FBA Mtb inh: Mtb FBA enzyme inhibitors, primary screen, biochemical, fluorescence, strain H37Rv; inhibition, % at 1 µM; purified M. tuberculosis FBA, fluorescence read-out; Fructose-bisphosphate aldolase (Mycobacterium tuberculosis (strain ATCC 25618 / H37Rv)), …; 360,000 compounds, 2.3% hits; AID 588726, 2011; in the data active = inhibition above about 27%;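 also: 0% = vehicle and 100% = reference inhibitor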
Target sequence (P9WQA3 whole entry, looked up): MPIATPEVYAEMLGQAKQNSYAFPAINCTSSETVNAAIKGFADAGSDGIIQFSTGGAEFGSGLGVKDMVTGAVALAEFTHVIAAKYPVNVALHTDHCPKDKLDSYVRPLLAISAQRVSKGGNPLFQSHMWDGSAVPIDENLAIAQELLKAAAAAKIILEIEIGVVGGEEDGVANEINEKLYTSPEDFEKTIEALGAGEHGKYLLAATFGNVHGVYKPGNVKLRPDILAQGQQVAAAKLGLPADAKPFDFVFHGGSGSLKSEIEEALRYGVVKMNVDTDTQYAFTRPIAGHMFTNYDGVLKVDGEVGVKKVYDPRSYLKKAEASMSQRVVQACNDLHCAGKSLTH
GDH-TPI counter: GDH-TPI coupling enzyme inhibitors, primary screen, artefact control for M. tuberculosis FBA inhibitor project, biochemical, absorbance, full deck; 360,000 compounds, 1.2% hits; inhibition, % at 4.8 µM; GDH-TPI coupled enzyme counterscreen, NADH absorbance; in the data active = inhibition above about 30%;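 also: 0% = DMSO wells and 100% = wells lacking the enzyme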
FadD28 FP inh: inhibitors of FadD28 bisubstrate probe binding, primary screen, biochemical, fluorescence polarization, single point; Mycobacterium tuberculosis FadD28 fatty-acid-AMP ligase; inhibition, % at 12.5 µM; 360,000 compounds, 0.22% hits; in the data active = inhibition above about 8.5%, passing the limit was not always enough
3CLpro inhibitor: SARS-CoV 3CLpro protease inhibitors, primary screen, biochemical, quenched FRET | inhibition, % at 6 µM | Replicase polyprotein 1ab (Severe acute respiratory syndrome coronavirus), P0C6X7 | 290,000 compounds, 0.14% hits | AID 1706, 2009 | recombinant SARS-CoV 3CLpro, quenched FRET peptide cleavage; in the data active = inhibition above about 12%
* marks the source's active call; other numbers are inactive results; . = no result given; + = active, no number. Hits are enriched below; roughly 3.1% of the tested compounds scored in any of these assays.

SMILES	Mtb BioA inh	FBA Mtb inh	GDH-TPI counter	FadD28 FP inh	3CLpro inhibitor
CCOc1c2ccc(C(=O)NCc3ccc(OC(F)(F)F)cc3)cc2nn1CC	4	24	4	-3	5
COc1cc(NC(=O)c2ccc3c(c2)OCO3)ccc1NC(=O)c1ccco1	-6	0	42*	0	0
CCCN(CCC)c1nc2ccccc2nc1C(C#N)C(=O)OCCOC (stereo not given)	0	-5	7	-4	-8
Cc1ccccc1NC(=O)c1ccc2c(c1)N(C)CCS2	-1	4	20	1	5
C[C@H]1CN([C@@H](C)CO)C(=O)c2cc(/C=C/c3ccccc3)cnc2O[C@H]1CN(C)C(=O)c1ccccc1	1	.	.	.	.
O=C(CSc1nnc(CNC(=O)c2c(F)cccc2Cl)o1)Nc1ccc2c(c1)OCO2	-3	95*	-3	0	2
CO[C@H]1CN(C)C(=O)c2ccc(NC(=O)C3CCC3)cc2OC[C@@H](C)N(C(=O)NC(C)C)C[C@@H]1C	0	.	.	.	.
O=C1CC(N2CCN(C/C=C/c3ccccc3)CC2)C(=O)N1CCc1ccccc1 (stereo not given)	0	-1	2	0	2
Cn1c(N)c(N=O)c(=O)n(C)c1=S	1	-2	43*	-1	.
O=C(O)CCCNc1cc(N2CCC3(CC2)OCCO3)c2noc3c2c1C(=O)c1ccccc1-3	.	.	.	.	3
CCC(=O)Nc1ccc2c(c1)OC[C@@H](C)N(C(=O)Cc1ccccn1)C[C@@H](C)[C@H](OC)CN(C)C2=O	-1	.	.	.	.
O=C(NCC[C@H]1CC[C@@H](NS(=O)(=O)c2ccccc2)[C@@H](CO)O1)c1cc(Cl)cc(Cl)c1	-1	.	.	.	.
Cc1cccc(NC(=O)COC(=O)c2cccc(S(=O)(=O)N3CCCCCC3)c2)c1	-1	3	8	10*	.
CNc1cccc(-c2ccccc2CO)n1	-2	13	-2	0	.
Cc1ccccc1OCCCn1cc(C(=O)C(=O)N2CCOCC2)c2ccccc21	.	152*	11	1	7
O=C(CSc1ccc(-c2nc3ccccc3[nH]2)cn1)Nc1ccc(S(=O)(=O)N2CCCC2)cc1	.	8	21	22*	3
Cn1cccc1/C=N/NC(=O)c1cc(-c2cccs2)nc2ccccc12	.	19	31*	-2	2
Cc1c(C)c2ccc(O)c(CN3CCN(C)CC3)c2oc1=O	0	+	14	-1	-1
CCCCOC(=O)Nc1nc2ccc([N+](=O)[O-])cc2s1	.	-1	-8	-4	-3
CCOC(=O)c1cn2nc(Oc3cccc(C(F)(F)F)c3)ccc2n1	.	66*	5	-1	-3
Cc1ccc(C2C(C#N)=C3N=C(N)c4ccccc4N3C3=C2C(=O)CCC3)cc1 (stereo not given)	-3	-3	31*	0	5
COc1cccc(-c2c(C(=O)N/N=C/c3ccc(C)o3)nnn2-c2nonc2N)c1	-2	-1	47*	-4	-1
Nc1ccc(-c2nc3ncccc3o2)c(O)c1	-2	+	59*	-1	-1
COc1ccc(-c2cc(=O)c3c(OC)c(OC)c(OC)c(OC)c3o2)cc1OC	9	7	32*	-2	-2
C[C@@H]1CN([C@H](C)CO)C(=O)c2cc(-c3cccc(F)c3)cnc2O[C@@H]1CN(C)C(=O)c1cnccn1	1	.	.	.	.
SMILES	Mtb BioA inh	FBA Mtb inh	GDH-TPI counter	FadD28 FP inh	3CLpro inhibitor
CCNC(=S)N/N=C(\C)c1ccc(Cl)s1	.	-1	31*	-3	5
Cc1ccc(S(=O)(=O)N(C)C[C@H]2OCCCC[C@@H](C)Oc3ccc(NS(=O)(=O)c4cn(C)cn4)cc3C(=O)N([C@H](C)CO)C[C@H]2C)cc1	3	.	.	.	.
CC(=O)Oc1ccc2c3c(c(=O)oc2c1C)CCCC3	-2	+	2	0	2
Cc1c(CCO)c(=O)n2c([nH]c3ccccc32)c1C#N	-1	+	16	1	0
CO[C@H]1CN(C)C(=O)c2cc(NC(=O)Nc3ccccc3F)ccc2OC[C@@H](C)N(CC2CC2)C[C@@H]1C	1	.	.	.	.
Cn1cccc1/C=N/NC(=O)c1ccncc1	0	1	35*	0	-1
COc1ccc(NC(=O)N(C)C[C@H]2OCCCC[C@H](C)Oc3ccc(NC(=O)Nc4cccc5ccccc45)cc3C(=O)N([C@H](C)CO)C[C@H]2C)cc1	3	.	.	.	.
Cc1nn(Cc2ccccc2Cl)c(C)c1NC(=O)c1ccn(C)n1	-1	-1	9	-2	2
